C_diff_HTS – blocks growth of Clostridium difficile; Clostridium difficile clinical isolate growth, OD600, 24 h; stronger effect = lower value; growth activity, negative = inhibition, % at 16 µg/mL (by protocol); 86,000 tested, 0.25% active; AID 1259249;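 active means mean growth activity at or below -80% and every replicate also at or below -80%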;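 further: 0% = DMSO wells and -100% = levofloxacin 16 µg/mL wells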
T_cruzi_growth-1 – blocks T. cruzi growth in NIH3T3 culture. T. cruzi beta-gal in NIH3T3, GalScreen luminescence, 90 h. inhibition, % at 8.34 µM. 77,000 tested, 5.9% active. AID 624255;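 active means mean inhibition above about 93%, with at least 55% of replicates each passing it, limit read from the data, passing the limit was not always enough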
Pf_Dd2_inh – blocks growth of Plasmodium falciparum Dd2 parasites; AID 1159554; P. falciparum Dd2 growth, SYBR Green, 72 h; stronger effect = lower value; 94,000 tested, 2.3% active; activity change, % at 10 µM; in the data active means activity change below about -80%
T_cruzi_growth-2 – blocks T. cruzi growth in NIH3T3 host cells | shares compounds with T_cruzi_growth-1 | T. cruzi beta-gal in NIH3T3, GalScreen luminescence, 90 h | inhibition, % at 8.35 µM | 5,600 tested, 72% active | AID 651739;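 active means mean replicate inhibition above about 95% and at least 55% of replicates individually reaching it, limit read from the data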
T_cruzi_growth-3 – inhibitors of T. cruzi proliferation; shares compounds with T_cruzi_growth-1; T. cruzi beta-gal in NIH3T3, GalScreen luminescence, 90 h; inhibition, % at 2.09 µM; 5,600 tested, 21% active; AID 651740;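 active means mean inhibition above about 95%, with at least 55% of replicates also reaching it, limit read from the data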;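 further: plate controls were neutral control median for no effect and positive control median for full effect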
3T3_cytotox – cytotoxicity in mouse NIH/3T3 fibroblasts | cytotoxicity (signal decrease), % at 8.35 µM | NIH/3T3 viability, CellTiter-Glo ATP luminescence, 90 h | 5,600 tested, 14% active | shares compounds with T_cruzi_growth-1;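 active means mean signal decrease across replicates above about 35% based on untreated-well scatter, with enough replicates individually passing, limit read from the data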;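 further: 0% = median of neutral control wells and 100% = median of positive control wells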
NIH3T3_tox_2 – NIH/3T3 (mouse) viability loss; inhibition, % at 24.9 µM; 5,600 tested, 56% active; AID 651744; NIH/3T3 viability, CellTiter-Glo ATP luminescence, 90 h; shares compounds with T_cruzi_growth-1;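 active means mean loss of cell viability signal at or above a set limit, and enough replicates individually reaching it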;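 further: 0% = median of neutral control wells and 100% = median of positive control wells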
Active calls of the source: *; ? = inconclusive; . = no result shown; + = active, no number; ! = not active in a repeat. Sampled rows, rich in hits. Any-hit rate of the full collection: about 6.7%.

SMILES C_diff_HTS T_cruzi_growth-1 Pf_Dd2_inh T_cruzi_growth-2 T_cruzi_growth-3 3T3_cytotox NIH3T3_tox_2
CCCNC(=O)Nc1ccc2c(c1)OC[C@H](C)N(C(=O)C1CCC1)C[C@@H](C)[C@H](OC)CN(C)C2=O . 35 . . . . .
C[C@@H]1CN([C@H](C)CO)S(=O)(=O)c2ccc(C#CC3CC3)cc2O[C@@H]1CN(C)CC1CCOCC1 -2 48 -5 . . . .
CCCNC(=O)N1[C@H](C#N)[C@H](c2ccccc2C2=CCCCC2)[C@@H]1CO -1 . -35 . . . .
C[C@H](CO)N1C[C@H](C)[C@@H](CN(C)Cc2ccc(C(=O)Nc3ccccc3N)cc2)Oc2ccc(NC(=O)Nc3ccc(F)cc3)cc2C1=O 7 38 ? . . . .
COc1ccc(C#Cc2ccc([C@H]3[C@H](CO)N4CCCCN(S(=O)(=O)c5ccccc5)C[C@@H]34)cc2)cc1 64 54 -63 . . . .
COc1ccc(S(=O)(=O)Nc2ccc3c(c2)C(=O)N([C@@H](C)CO)C[C@@H](C)[C@H](CN(C)S(=O)(=O)c2ccc(OC)cc2)OCCCC[C@@H](C)O3)cc1 5 ? -47 108* 69 6 23
CN1C(=O)c2cc(NS(=O)(=O)c3ccc(F)cc3)ccc2OC[C@@H]2O[C@H](CC(=O)O)CC[C@H]21 -4 103* 1 -22 -6 2 5
C[C@@H]1CN([C@H](C)CO)C(=O)c2cccc(NC(=O)CCCCCC(=O)Nc3ccccc3N)c2O[C@H]1CN(C)C(=O)Nc1ccccc1 1 . -59 . . . .
COc1ccc(CN(C)C[C@H]2OCCCC[C@@H](C)Oc3ccc(NC(=O)Nc4ccc(OC)cc4)cc3C(=O)N([C@H](C)CO)C[C@H]2C)cc1 . 109* -65 105* 105* 2 104*
O=C(C1CCCCC1)N1CC[C@@H]2[C@@H](CO)Nc3ccc(Br)cc3[C@@H]21 15 31 -67 . . . .
C[C@H]1CCCCO[C@@H](CN(C)S(=O)(=O)c2ccccc2)[C@@H](C)CN([C@@H](C)CO)C(=O)c2cc(NC(=O)Nc3ccccc3)ccc2O1 . 84 -66 . . . .
CCC(=O)N1[C@H](CO)[C@@H](c2ccc(-c3cccnc3)cc2)[C@@H]1CN(C)C(C)=O 1 -5 13 . . . .
Cc1ccc(S(=O)(=O)Nc2cccc3c2O[C@H](CN(C)C(=O)Nc2ccccc2)[C@@H](C)CN([C@@H](C)CO)C3=O)cc1 2 5 7 . . . .
COC(=O)C[C@H]1CC[C@@H]2[C@H](COc3ccc(NC(=O)c4ccccc4)cc3C(=O)N2C)O1 3 22 -9 . . . .
C[C@@H]1CN([C@@H](C)CO)C(=O)c2cccc(NC(=O)CCCCCC(=O)Nc3ccccc3N)c2O[C@@H]1CN(C)S(=O)(=O)c1ccc(Cl)cc1 -8 98* -93* 103* 82 -13 11
CCCC(=O)Nc1ccc2c(c1)OC[C@H](C)N(CC1CCCC1)C[C@H](C)[C@@H](OC)CN(C)C2=O . 5 -30 . . . .
CO[C@@H]1CN(C)C(=O)c2cc(NC(=O)Nc3ccccc3F)ccc2OC[C@@H](C)N(Cc2ccccc2F)C[C@H]1C 0 52 -66 . . . .
C[C@@H]1CN([C@@H](C)CO)C(=O)c2cc(NC(=O)CCCCCC(=O)Nc3ccccc3N)ccc2O[C@@H]1CN(C)S(=O)(=O)c1ccc(Cl)cc1 0 . -55 . . . .
CNC[C@H]1Oc2c(NC(=O)Nc3ccc(F)cc3)cccc2C(=O)N([C@H](C)CO)C[C@H]1C 1 . 7 . . . .
C[C@@H]1CN([C@@H](C)CO)C(=O)c2cc(NC(=O)Nc3ccc4c(c3)OCO4)ccc2O[C@H]1CN(C)Cc1ccc(C(=O)Nc2ccccc2N)cc1 -1 . -73 . . . .
N#C[C@H]1[C@@H](c2ccc(C3=CCCC3)cc2)[C@H](CO)N1c1nc(-c2ccccc2)cs1 -9 . 31 . . . .
C[C@H](CO)N1C[C@H](C)[C@@H](CN(C)C(=O)NC2CCCC2)Oc2cc(C#Cc3ccc(F)cc3)ccc2S1(=O)=O 15 60 -29 . . . .
C[C@H]1CN([C@@H](C)CO)C(=O)c2cccc(NC(=O)Nc3ccc(F)cc3)c2O[C@@H]1CN(C)Cc1ccc(-c2ccccc2)cc1 -4 71 2 . . . .
CC(=O)N1CCCCN2[C@H](CO)[C@@H](c3ccc(-c4ccc(C)cc4)cc3)[C@H]2C1 -13 106* 37 3 -15 21 74*
COC(=O)[C@H]1[C@H](CO)[C@H]2Cn3c(ccc(/C=C/c4ccccc4)c3=O)[C@H]2N1CC1CCCCC1 18 67 -13 . . . .
SMILES C_diff_HTS T_cruzi_growth-1 Pf_Dd2_inh T_cruzi_growth-2 T_cruzi_growth-3 3T3_cytotox NIH3T3_tox_2
CC(C)CC#Cc1ccc2c(c1)O[C@H](CN(C)C(=O)C1CC1)[C@H](C)CN([C@H](C)CO)S2(=O)=O . 81 -38 . . . .
Cc1noc(C)c1S(=O)(=O)Nc1ccc2c(c1)C(=O)N([C@H](C)CO)C[C@@H](C)[C@@H](CN(C)Cc1ccc(C(F)(F)F)cc1)OCCCC[C@@H](C)O2 . 93 -27 . . . .
O=C(C[C@@H]1C[C@@H]2c3cc(NC(=O)C4CCC4)ccc3O[C@@H]2[C@@H](CO)O1)NCc1ccc2c(c1)OCO2 0 7 3 . . . .
CN(C)C(=O)[C@@H]1[C@@H](CO)[C@@H]2Cn3c(ccc(-c4ccccc4)c3=O)[C@H]1N2C(=O)C1CCC1 -3 + . 55 -19 -14 7
O=C(Nc1ccc(Cl)cc1)N[C@@H]1CC[C@H](CCn2cc(-c3ccccc3F)nn2)O[C@@H]1CO -12 102* -64 98* 53 4 ?
COc1ccc(S(=O)(=O)Nc2ccc3c(c2)C(=O)N([C@H](C)CO)C[C@@H](C)[C@@H](CN(C)S(=O)(=O)c2ccc(F)cc2)OCCCC[C@H](C)O3)cc1 12 95* -57 108* 33 -7 5
CC(C)C#Cc1ccc2c(c1)O[C@H](CN(C)Cc1ccccc1)[C@H](C)CN([C@H](C)CO)S2(=O)=O 7 105* -54 102* 78 8 103*

High-throughput results from PubChem BioAssay.
